Source: PubChem BioAssay
Vaccinia mCherry = vaccinia inhibition (mCherry reporter) | Vaccinia virus mCherry reporter infection, fluorescence | actives 0.63% (n = 310,000) | Potency, µM (top dose mostly 36.5 µM), for inactives: at the top dose activity change, negative = inhibition, most hits filed as inhibitors | AID 720579; calls by dose curve; tested in A549 cells; also: % is scaled to controls: 0 for no effect and ±100 for the full control effect; nearly all actives have a fitted effect of over 35% in size
NS1 function inh = blocks influenza NS1 protein function; AID 2326; Potency, µM (highest dose often 46.1 µM), without a hit: top-dose activity, positive = more growth; actives 0.4% (n = 270,000); calls by dose curve; also: actives are rising curves; nearly all actives have a fitted effect of over 50% in size
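Read-out: OD600 growth recovery of NS1-expressing budding yeast. Cells grown overnight at 30C in -URA glucose medium, washed, resuspended and diluted 1:100 in 2% galactose assay medium, pH 6.0. Same strain lacking NS1 served as positive control.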
Pf growth 96h = P. falciparum growth inhibition at 96 hour, primary screen for plastid delayed-death inhibitors; actives 6.9% (n = 320,000); Potency, µM (doses to about 28.7 µM), for inactives: at the highest dose activity change, negative = inhibition, hits mostly inhibitors; P. falciparum luciferase reporter growth, 96 h; also: % is scaled to controls: 0 for no effect and ±100 for the full control effect
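Compounds incubated with erythrocytes infected by luciferase-expressing P. falciparum (2% hematocrit, 0.05% parasitemia final) for 96 hours, 37 C in 5% CO2. Growth inhibition scored as decreased luciferase luminescence.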
Vaccinia Venus = vaccinia inhibition (Venus reporter); Vaccinia virus Venus reporter expression, fluorescence; Potency, µM (top dose mostly 36.5 µM), without a hit: at the top dose activity change, negative = inhibition, hits mostly inhibitors; actives 0.46% (n = 330,000); calls by dose curve; tested in A549 cells; also: % is scaled to controls: 0 for no effect and ±100 for the full control effect; nearly all actives have a fitted effect of over 30% in size
Pf growth 48h = P. falciparum growth inhibition at 48 hours (one generation) | AID 504832 | actives 5.9% (n = 310,000) | P. falciparum luciferase growth in erythrocytes, 48 h | Potency, µM (top dose mostly 28.7 µM), for the others: top-dose activity change, negative = inhibition, most hits filed as inhibitors; also: % is scaled to controls: 0 for no effect and ±100 for the full control effect
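Luminescence readout; reporter = integrated firefly luciferase in P. falciparum. RBC culture at 2% hematocrit, 0.1% parasitemia final, 37 C/5% CO2; decreased signal taken as growth inhibition.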
HCV inh = HCV inhibition; Potency, µM (doses to about 41.8 µM), for the others: at the top dose activity change, negative = inhibition, usual class: inhibitors; Huh7.5.1 HCVcc-Cre infection, luciferase reporter, 44 h; actives 3.4% (n = 340,000); also: % is scaled to controls: 0 for no effect and ±100 for the full control effect
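Luciferase read-out (15 sec integration) after a 15 min room-temperature substrate step quantifies HCVcc-Cre infection. Cells, 1,000 per well, had compound added 4 h post-plating, then virus at ~0.5 moi, and were cultured 44 h.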
Starred values were filed as active, the others as inactive; i = inactive; u = inconclusive; x = no result shown; [ ] = another dose, or the depositor's remark. In the library only some 11% were active in any assay of this set; here they are far more common. Unless noted, calls follow the shape of the dose curve; as a rule, active = well fitted inhibition curve with a large enough effect; inconclusive = small, poorly fitted or top-dose-only effect, or another doubt; inactive = no such curve, though single readings can be large or run the other way. Potency is read from the fitted curve at half-maximal effect.

SMILES	Vaccinia mCherry	NS1 function inh	Pf growth 96h	Vaccinia Venus	Pf growth 48h	HCV inh
COc1ccc(/C=C(/C(=O)Nc2ccccc2C(=O)N2CCCC2)c2ccccc2)cc1	x	-66%	u	x	6.6µM*	u
Cc1ccc(C(=O)N(CC(=O)NC2CCCC2)Cc2cccs2)s1	x	-8%	1.5µM*	x	-9%	-21%
N#Cc1cccc(NC(=O)CSc2ccc3c4c(cccc24)C(=O)c2ccccc2-3)c1	-15%	8%	54%	18%	x	8.9µM*
O=C(CCn1c(=O)oc2ccccc21)n1c(=O)oc2ccccc21	x	-17%	25%	x	0%	9%
COc1ccccc1NC(=O)c1ccc2nc(-c3ccccc3)c(-c3ccccc3)nc2c1	x	2%	u	x	u	u
O=C(/C=C/c1cccc([N+](=O)[O-])c1)c1ccc([N+](=O)[O-])o1	u	x	x	13µM*	x	11%[8.37 µM]
O=C(Nc1cccc2cccnc12)c1ccc(Br)o1	x	-94%	x	x	28%	u
Cc1cn(CC(C)C)c(=O)n(-c2ccccc2)c1=O	i	x	x	-10%	x	10%
C#Cc1cccc(C(=O)N(Cc2cccnc2)CC2CCCN(C3CCCCC3)C2)c1 (configuration not stated)	i	x	x	-2%	x	x
CCOc1ccc(-c2cn(CCC#N)cn2)cc1	-3%	-5%	6.6µM*	-12%	30%	4%
CCCOc1nc2c(c(=O)n(C)c(=O)n2C)n1C	-2%	-2%	-10%	-6%	26%	7%
C/C(=N\Nc1nc2ccccc2[nH]1)c1ccc(N2CCOCC2)cc1	-18%	x	1.7µM*	-12%	4.1µM*	u
COC(=O)C1=C(C)Nc2ncnn2C1c1ccc(C)o1 (configuration not stated)	-3%	-8%	10µM*	-3%	-13%	23%
CCO[C@@H]1OC(C(N)=O)=C[C@H](c2ccc3c(c2)OCO3)[C@H]1CCCO	i	3%	55%	-6%	56%	16%
COc1cc(C(=O)Nc2nc(-c3cccs3)cs2)cc(OC)c1OC	u	-54%	14%[5.75 µM]	-29%	12µM*	1.8µM*
COc1ccc(-c2cc3ccccc3oc2=O)cc1NC(=O)c1ccc(Br)o1	-16%	-25%	-2%	-14%	17%	16%
COC(=O)C1=C(c2ccc(OC(F)(F)F)cc2)C[C@@H]2CC[C@H]1N2C(=O)N1CCCC1	-14%	x	u	u	u	13µM*
Cc1cc(C)nc(N(C#N)CC(=O)c2ccccc2)n1	u	2%	x	u	0%	16µM*
CC(=O)Nc1ccc(C2Sc3ccccc3NC3=C2C(=O)c2ccccc23)cc1 (configuration not stated)	-20%	x	x	-20%	x	x
O=C(NCCN1CCOCC1)c1ccc2c(c1)N(Cc1c(F)cccc1Cl)C(=O)c1ccccc1S2	x	x	9.3µM*	x	13µM*	u
COC(=O)C1=C(C)NC(C)=C(C(=O)OCC(C)C)C1c1ccccc1[N+](=O)[O-] (configuration not stated)	u	x	2.4µM*	-28%	7.6µM*	25µM*
COc1ccc(NC(=S)NCC2CCCO2)c(C)c1 (configuration not stated)	-9%	23%	8%	0%	2%	-3%
CCCCCCCCCCCCCC(=O)O[C@@H]1[C@@H](C)[C@@]2(O)[C@@H](C=C(CO)C[C@@]3(O)C(=O)C(C)=C[C@@H]23)C2C(C)(C)[C@@]21OC(C)=O (some centres not stated)	x	10%	x	x	x	x
CC(C)C[C@@]12C(=O)N(c3cccc(Cl)c3)C(=O)N1[C@H](c1ccc(Br)cc1)[C@@H]1C(=O)N(C(C)(C)C)C(=O)[C@@H]12	i	x	4.1µM*	-16%	3.7µM*	15%
C=CCOc1ccccc1OCC(O)CNC(C)C (configuration not stated)	-16%	x	-9%	-15%	-10%	1µM*
SMILES	Vaccinia mCherry	NS1 function inh	Pf growth 96h	Vaccinia Venus	Pf growth 48h	HCV inh
O=C(CN1CCCCC1)Nc1nc(-c2ccccc2)cs1	i	-4%	33%	-6%	x	u
O=[N+]([O-])c1ccc(N/N=C/c2ccc[nH]2)cc1	5µM*	u	u	u	-23%	1µM*
COc1ccc(OC)c(NC(=O)COC(=O)c2c3c(nc4ccccc24)CCCC3)c1	x	-10%	x	x	8.3µM*	0.89µM*
CCCCNC(=O)c1ccc2c(c1)N(CC)C(=O)c1ccccc1S2(=O)=O	36%	-15%	1.5µM*	1%	-20%	u
Cc1cc(NC(=O)c2cnn3c(C(F)(F)F)cc(-c4ccccc4)nc23)no1	-10%	-41%	0%	-4%	u	7.1µM*
C/C(=N\Nc1nc2ccccc2[nH]1)c1ccc(Cl)s1	-16%	21%	u	u	0.93µM*	u
CCCCC(=O)NC(c1ccc([N+](=O)[O-])cc1)c1c(O)ccc2ccccc12 (configuration not stated)	u	-5%	63%	u	10µM*	u
O=C(NCCN1CCOCC1)c1ccc2c(c1)N(Cc1ccccc1)C(=O)c1ccccc1S2	x	-5%	-18%	x	u	2%
CN(C)Cc1ccccc1Sc1ccc(O)cc1O	-15%	-3%	20%	-16%	-7%	16%
O=C(NCc1n[nH]c(=S)n1-c1ccc(Br)cc1)c1ccc(S(=O)(=O)N2CCCC2)cc1	x	x	u	x	-14%	17%
CCn1cnc2c1c(=O)n(Cc1cccc(Br)c1)c(=O)n2Cc1ccccc1	-30%	26%	-22%	-15%	u	-4%
COc1ccccc1NC(=O)c1ccc(-c2ccccc2[N+](=O)[O-])o1	-25%	x	10%	-15%	34%	11µM*
CC1=CC(=O)C=C(C)C1=NOc1ccccc1[N+](=O)[O-]	-4%	7%	u	9%	-5%	22%
CCOC(=O)Cn1cc(C(=O)c2cccs2)c2ccccc21	-11%	-33%	1%	-4%	31%	8.9µM*
Cn1c(C(=O)NCC2CCCO2)cc2c(=O)[nH]c3ccccc3c21 (configuration not stated)	x	-7%	u	x	4%	5%
COc1ccc(C(=O)OCCN2CCCCC2)cc1	i	x	u	-1%	21%	16%
Brc1ccc(C2C3=C(Nc4ncnn42)c2ccccc2OC3c2ccncc2)cc1 (configuration not stated)	x	7%	x	x	13µM*	-29%
COc1cc2c(cc1OC)-c1cc(N3CCCc4ccccc43)nc(=O)n1CC2	-18%	-36%	0%	-10%	u	-16%
COc1cc(NC(=O)c2ccco2)c(C(=O)O)cc1OC	x	-3%	166%	x	1%	4%
